# Reference: article PMC7862700, “An all-to-all approach to the identification of sequence-specific readers for epigenetic DNA modifications on cytosine”
# Columns and labels:
# Assay in all cases: DAPPL (digital affinity profiling via proximity ligation, sequencing); 10 mM Tris-HCl pH 7.5, 50 mM NaCl, 1 mM DTT, 4% glycerol, room temperature, 30 min; GST-TFs on glutathione beads, 16-mer random dsDNA library, 0.1% formaldehyde crosslink after washing; high values mean tight binding
# FEV = target: T1, FEV (Homo sapiens, UniProt Q99581 1-238); settings: protein: recombinant; tags: N-terminal GST; dsDNA, one strand shown
# T1 sequence: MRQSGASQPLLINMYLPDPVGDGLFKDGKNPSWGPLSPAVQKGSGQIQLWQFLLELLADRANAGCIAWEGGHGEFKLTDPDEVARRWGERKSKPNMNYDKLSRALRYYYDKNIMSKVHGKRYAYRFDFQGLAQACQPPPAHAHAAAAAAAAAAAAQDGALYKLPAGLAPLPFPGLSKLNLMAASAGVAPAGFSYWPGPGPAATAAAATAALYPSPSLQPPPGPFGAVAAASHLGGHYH
# Procedure, shortened: (§1)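 Binding signal is each hexamer's read frequency for a factor divided by its frequency in the tag-only sample. The factors were GST-fused human transcription factors from yeast, captured on glutathione beads, DNA-barcoded and pooled with that sample. Pools were incubated with 200 nmole of a random double-stranded 16-mer DNA library in Tris/NaCl/DTT/glycerol buffer at room temperature for 30 min, then washed, crosslinked with 0.1% formaldehyde, proximity-ligated with BsaI/T4 ligase (1 h, 37 °C), PCR-amplified and sequenced on an Illumina NextSeq500.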
# ETV5 = ETV5 (Homo sapiens, UniProt P41161 1-510); settings: protein: recombinant; tags: N-terminal GST; dsDNA, one strand shown
# Chain of ETV5 (P41161 whole entry): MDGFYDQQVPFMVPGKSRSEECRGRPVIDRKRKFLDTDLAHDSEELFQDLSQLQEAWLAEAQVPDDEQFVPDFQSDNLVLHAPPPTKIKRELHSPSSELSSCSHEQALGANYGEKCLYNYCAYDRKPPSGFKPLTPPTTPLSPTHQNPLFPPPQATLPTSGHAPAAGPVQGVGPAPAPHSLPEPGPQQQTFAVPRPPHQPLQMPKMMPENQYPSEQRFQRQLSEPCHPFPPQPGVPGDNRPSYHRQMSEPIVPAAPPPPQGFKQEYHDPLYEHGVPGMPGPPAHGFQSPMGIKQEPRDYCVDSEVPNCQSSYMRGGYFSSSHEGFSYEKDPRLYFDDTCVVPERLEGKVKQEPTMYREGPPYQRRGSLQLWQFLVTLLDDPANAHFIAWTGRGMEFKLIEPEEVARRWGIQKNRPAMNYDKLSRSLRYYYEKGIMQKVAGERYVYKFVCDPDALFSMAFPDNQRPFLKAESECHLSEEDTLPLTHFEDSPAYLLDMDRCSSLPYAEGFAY
# Procedure, shortened: as §1
# HSF1 = HSF1 (Homo sapiens, UniProt Q00613 1-529); settings: protein: recombinant; tags: N-terminal GST; chain copies: 3; dsDNA, one strand shown
# Chain of HSF1 (Q00613 whole entry): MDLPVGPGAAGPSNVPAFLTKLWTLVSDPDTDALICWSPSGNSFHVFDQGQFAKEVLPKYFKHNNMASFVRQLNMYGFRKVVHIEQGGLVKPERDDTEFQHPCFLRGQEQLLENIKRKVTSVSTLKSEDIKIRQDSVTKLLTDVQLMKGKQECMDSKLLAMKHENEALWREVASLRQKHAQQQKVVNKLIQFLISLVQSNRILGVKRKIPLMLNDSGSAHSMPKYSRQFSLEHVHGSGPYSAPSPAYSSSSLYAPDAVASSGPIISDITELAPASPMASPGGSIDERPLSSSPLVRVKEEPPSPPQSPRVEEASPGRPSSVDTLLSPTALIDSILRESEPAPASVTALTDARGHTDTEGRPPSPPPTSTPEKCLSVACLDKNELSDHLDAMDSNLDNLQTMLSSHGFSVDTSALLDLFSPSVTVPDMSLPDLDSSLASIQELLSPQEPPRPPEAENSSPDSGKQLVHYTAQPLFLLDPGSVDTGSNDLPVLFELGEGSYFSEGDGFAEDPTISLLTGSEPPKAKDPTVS
# Procedure, shortened: as §1
# SPIC = target: T2, SPIC (Homo sapiens, UniProt Q8N5J4 1-248); settings: protein: recombinant; tags: N-terminal GST; dsDNA, one strand shown
# T2 sequence: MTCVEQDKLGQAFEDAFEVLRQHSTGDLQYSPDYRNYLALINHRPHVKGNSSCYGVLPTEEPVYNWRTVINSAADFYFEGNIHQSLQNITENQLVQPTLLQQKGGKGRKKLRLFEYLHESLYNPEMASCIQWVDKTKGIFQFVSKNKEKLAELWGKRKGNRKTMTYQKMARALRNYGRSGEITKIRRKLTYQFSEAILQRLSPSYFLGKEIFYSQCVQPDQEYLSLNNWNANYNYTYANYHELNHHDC
# Procedure, shortened: as §1
# ELF4 = ELF4 (Homo sapiens, UniProt Q99607 1-663); settings: protein: recombinant; tags: N-terminal GST; dsDNA, one strand shown
# Chain of ELF4 (Q99607 whole entry): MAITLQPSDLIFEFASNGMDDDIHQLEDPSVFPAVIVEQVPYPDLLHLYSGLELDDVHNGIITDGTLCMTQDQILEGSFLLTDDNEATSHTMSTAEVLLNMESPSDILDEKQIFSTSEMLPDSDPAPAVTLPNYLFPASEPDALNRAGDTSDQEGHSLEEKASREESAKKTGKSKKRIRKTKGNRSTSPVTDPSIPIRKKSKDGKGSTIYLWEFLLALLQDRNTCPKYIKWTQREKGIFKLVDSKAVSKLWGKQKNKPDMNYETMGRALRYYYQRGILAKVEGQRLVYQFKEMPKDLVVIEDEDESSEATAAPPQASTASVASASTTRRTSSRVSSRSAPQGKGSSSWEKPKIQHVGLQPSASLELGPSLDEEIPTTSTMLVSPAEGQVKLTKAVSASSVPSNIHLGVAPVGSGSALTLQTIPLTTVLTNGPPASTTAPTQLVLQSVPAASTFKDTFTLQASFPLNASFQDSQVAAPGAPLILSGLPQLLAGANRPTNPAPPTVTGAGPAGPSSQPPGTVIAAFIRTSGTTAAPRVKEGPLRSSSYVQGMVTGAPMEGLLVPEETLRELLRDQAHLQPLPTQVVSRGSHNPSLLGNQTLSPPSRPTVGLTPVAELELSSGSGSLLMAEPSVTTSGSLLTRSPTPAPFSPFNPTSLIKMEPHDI
# Procedure, shortened: as §1
# ELK4 = target: T3, ELK4 (Homo sapiens, UniProt P28324-2 1-405); settings: protein: recombinant; tags: N-terminal GST; dsDNA, one strand shown
# T3 sequence: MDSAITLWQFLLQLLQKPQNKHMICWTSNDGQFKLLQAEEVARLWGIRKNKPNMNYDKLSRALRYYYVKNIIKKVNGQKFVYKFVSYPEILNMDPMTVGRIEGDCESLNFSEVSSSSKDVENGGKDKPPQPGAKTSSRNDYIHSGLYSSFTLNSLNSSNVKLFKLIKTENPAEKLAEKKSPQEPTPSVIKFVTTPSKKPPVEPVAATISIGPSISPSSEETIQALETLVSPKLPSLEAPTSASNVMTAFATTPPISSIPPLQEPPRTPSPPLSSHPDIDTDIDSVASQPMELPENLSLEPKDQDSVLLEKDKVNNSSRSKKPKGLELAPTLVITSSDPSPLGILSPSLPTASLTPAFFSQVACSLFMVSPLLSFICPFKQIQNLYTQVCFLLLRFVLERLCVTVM
# Procedure, shortened: as §1
# ETV2 = target: T4, ETV2 (Homo sapiens, UniProt O00321 1-342); settings: protein: recombinant; tags: N-terminal GST; dsDNA, one strand shown
# T4 sequence: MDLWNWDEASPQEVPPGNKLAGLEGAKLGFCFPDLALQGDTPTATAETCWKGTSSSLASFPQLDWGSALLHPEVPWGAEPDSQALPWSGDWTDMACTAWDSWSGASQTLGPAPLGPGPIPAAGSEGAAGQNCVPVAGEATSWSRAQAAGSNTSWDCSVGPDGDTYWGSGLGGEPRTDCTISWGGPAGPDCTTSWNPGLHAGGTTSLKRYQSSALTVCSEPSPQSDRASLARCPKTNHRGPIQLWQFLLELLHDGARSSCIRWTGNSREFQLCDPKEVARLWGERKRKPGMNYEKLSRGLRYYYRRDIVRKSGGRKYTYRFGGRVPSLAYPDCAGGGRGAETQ
# Procedure, shortened: as §1
# CRX = CRX (Homo sapiens, UniProt O43186 1-299); settings: protein: recombinant; tags: N-terminal GST; dsDNA, one strand shown
# Chain of CRX (O43186 whole entry): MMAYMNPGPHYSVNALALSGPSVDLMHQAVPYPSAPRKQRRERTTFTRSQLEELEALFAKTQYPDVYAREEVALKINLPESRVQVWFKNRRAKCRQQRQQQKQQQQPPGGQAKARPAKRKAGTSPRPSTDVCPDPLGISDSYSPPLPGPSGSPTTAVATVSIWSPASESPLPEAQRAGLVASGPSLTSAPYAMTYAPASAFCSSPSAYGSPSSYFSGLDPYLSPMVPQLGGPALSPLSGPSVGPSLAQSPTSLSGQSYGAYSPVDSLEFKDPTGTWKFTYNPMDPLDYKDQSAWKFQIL
# Procedure, shortened: as §1
# ETV1 = ETV1 (Homo sapiens, UniProt P50549 1-477); settings: protein: recombinant; tags: N-terminal GST; dsDNA, one strand shown
# Chain of ETV1 (P50549 whole entry): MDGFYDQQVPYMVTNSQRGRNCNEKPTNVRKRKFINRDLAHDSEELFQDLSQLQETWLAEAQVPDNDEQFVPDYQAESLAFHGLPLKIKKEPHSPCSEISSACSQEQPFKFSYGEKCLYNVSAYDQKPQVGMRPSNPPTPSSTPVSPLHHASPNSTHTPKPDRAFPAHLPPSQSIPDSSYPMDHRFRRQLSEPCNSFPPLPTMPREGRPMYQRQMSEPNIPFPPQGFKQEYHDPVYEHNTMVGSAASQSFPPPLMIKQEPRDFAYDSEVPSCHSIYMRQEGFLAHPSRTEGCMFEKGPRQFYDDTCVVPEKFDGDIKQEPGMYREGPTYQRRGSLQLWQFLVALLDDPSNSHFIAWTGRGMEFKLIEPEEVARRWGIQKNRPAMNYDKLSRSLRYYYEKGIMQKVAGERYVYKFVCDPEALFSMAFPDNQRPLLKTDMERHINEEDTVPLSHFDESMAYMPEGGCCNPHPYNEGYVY
# Procedure, shortened: as §1
# ERF = target: T5, ERF (Homo sapiens, UniProt P50548 1-548); settings: protein: recombinant; tags: N-terminal GST; dsDNA, one strand shown
# T5 sequence: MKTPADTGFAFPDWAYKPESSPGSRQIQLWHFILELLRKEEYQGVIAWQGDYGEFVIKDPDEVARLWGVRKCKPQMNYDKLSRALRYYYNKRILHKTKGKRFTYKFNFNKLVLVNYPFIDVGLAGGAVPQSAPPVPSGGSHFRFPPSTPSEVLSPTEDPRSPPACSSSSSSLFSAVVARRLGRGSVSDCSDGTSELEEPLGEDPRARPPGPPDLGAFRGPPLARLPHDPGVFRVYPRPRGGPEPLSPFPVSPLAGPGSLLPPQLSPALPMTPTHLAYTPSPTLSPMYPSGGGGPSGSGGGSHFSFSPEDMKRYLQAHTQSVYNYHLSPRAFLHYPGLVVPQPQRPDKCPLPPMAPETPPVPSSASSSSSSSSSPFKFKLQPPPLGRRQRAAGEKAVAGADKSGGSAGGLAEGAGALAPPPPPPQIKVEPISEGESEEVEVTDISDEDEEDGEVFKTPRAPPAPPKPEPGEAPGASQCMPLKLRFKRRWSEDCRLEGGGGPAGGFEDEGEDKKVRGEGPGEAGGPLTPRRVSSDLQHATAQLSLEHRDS
# Procedure, shortened: as §1
# ETV3L = target: T6, ETV3L (Homo sapiens, UniProt Q6ZN32 1-361); settings: protein: recombinant; tags: N-terminal GST; dsDNA, one strand shown
# T6 sequence: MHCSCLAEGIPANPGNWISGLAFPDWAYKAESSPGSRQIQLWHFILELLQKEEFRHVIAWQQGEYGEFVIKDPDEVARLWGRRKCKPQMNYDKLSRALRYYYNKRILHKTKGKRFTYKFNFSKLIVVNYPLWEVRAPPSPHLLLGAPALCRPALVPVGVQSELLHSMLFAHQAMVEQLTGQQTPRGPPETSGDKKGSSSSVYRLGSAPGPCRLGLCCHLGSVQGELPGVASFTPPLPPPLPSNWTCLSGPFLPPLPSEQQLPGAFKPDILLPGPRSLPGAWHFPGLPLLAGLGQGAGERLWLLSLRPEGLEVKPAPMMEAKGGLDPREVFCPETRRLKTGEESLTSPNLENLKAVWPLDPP
# Procedure, shortened: as §1
# ETS2 = target: T7, ETS2 (Homo sapiens, UniProt P15036 1-469); settings: protein: recombinant; tags: N-terminal GST; dsDNA, one strand shown
# T7 sequence: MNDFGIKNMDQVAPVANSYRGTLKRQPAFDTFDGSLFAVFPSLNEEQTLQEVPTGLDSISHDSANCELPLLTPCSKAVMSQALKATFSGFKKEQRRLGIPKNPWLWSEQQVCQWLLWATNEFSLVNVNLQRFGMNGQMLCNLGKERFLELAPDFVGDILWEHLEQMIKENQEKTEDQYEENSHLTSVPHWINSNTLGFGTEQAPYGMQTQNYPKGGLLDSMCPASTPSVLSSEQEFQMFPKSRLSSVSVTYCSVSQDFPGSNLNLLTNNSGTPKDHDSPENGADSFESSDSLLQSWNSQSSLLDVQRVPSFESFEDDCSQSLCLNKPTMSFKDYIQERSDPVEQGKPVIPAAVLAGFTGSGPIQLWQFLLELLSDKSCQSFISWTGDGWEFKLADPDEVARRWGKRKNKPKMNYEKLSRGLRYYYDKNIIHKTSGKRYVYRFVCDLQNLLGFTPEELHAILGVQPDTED
# Procedure, shortened: as §1
# ETV7 = target: T8, ETV7 (Homo sapiens, UniProt Q9Y603 1-341); settings: protein: recombinant; tags: N-terminal GST; dsDNA, one strand shown
# T8 sequence: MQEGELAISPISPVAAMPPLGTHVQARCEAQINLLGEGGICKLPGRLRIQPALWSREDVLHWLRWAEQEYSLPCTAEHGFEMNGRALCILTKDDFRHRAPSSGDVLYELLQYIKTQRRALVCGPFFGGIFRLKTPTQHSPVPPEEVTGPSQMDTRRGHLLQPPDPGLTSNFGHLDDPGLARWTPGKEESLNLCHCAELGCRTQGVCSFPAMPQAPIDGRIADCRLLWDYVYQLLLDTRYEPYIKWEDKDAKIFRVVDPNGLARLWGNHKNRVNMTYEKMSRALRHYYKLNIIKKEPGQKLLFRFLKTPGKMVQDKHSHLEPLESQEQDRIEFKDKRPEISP
# Procedure, shortened: as §1
# ELF5 = target: T9, ELF5 (Homo sapiens, UniProt Q9UKW6-2 1-255); settings: protein: recombinant; tags: N-terminal GST; dsDNA, one strand shown
# T9 sequence: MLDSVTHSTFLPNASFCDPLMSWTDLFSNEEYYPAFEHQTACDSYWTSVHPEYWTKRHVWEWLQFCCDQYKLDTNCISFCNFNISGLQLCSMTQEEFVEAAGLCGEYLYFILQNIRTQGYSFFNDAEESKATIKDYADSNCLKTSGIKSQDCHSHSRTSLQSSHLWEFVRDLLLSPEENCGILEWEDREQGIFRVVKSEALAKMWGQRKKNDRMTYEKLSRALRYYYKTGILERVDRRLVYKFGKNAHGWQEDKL
# Procedure, shortened: as §1
# ETV3 = target: T10, ETV3 (Homo sapiens, UniProt P41162-2 1-143); settings: protein: recombinant; tags: N-terminal GST; dsDNA, one strand shown
# T10 sequence: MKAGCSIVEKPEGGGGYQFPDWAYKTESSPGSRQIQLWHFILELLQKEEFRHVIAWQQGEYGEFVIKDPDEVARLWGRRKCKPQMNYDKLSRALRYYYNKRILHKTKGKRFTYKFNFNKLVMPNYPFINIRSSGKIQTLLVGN
# Procedure, shortened: as §1
# ETV6 = ETV6 (Homo sapiens, UniProt P41212 1-452); settings: protein: recombinant; tags: N-terminal GST; dsDNA, one strand shown
# Chain of ETV6 (P41212 whole entry): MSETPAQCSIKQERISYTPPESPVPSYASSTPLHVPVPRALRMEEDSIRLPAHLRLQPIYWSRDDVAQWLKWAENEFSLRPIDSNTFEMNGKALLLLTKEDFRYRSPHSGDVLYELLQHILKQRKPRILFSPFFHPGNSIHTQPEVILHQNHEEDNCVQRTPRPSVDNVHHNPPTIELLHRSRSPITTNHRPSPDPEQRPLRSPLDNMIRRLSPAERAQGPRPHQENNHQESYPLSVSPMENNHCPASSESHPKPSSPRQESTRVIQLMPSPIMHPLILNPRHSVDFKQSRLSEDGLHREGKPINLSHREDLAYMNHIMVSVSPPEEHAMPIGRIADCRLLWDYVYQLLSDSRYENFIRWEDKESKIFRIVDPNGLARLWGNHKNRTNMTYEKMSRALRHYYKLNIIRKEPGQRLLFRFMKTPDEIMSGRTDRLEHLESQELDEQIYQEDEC
# Procedure, shortened: as §1
sequence,measurement,setting,value
TTTCGC,binding signal,FEV,"1.16 fold enrichment (6-mer frequency, TF over GST control)"
same,binding signal,ETV5,"1.08 fold enrichment (6-mer frequency, TF over GST control)"
same,binding signal,HSF1,"1.32 fold enrichment (6-mer frequency, TF over GST control)"
same,binding signal,SPIC,"1.2 fold enrichment (6-mer frequency, TF over GST control)"
same,binding signal,ELF4,"1.08 fold enrichment (6-mer frequency, TF over GST control)"
same,binding signal,ELK4,"1.24 fold enrichment (6-mer frequency, TF over GST control)"
same,binding signal,ETV2,"1.39 fold enrichment (6-mer frequency, TF over GST control)"
same,binding signal,CRX,"1.19 fold enrichment (6-mer frequency, TF over GST control)"
same,binding signal,ETV1,"1.09 fold enrichment (6-mer frequency, TF over GST control)"
same,binding signal,ERF,"1.1 fold enrichment (6-mer frequency, TF over GST control)"
same,binding signal,ETV3L,"1.25 fold enrichment (6-mer frequency, TF over GST control)"
same,binding signal,ETS2,"1.14 fold enrichment (6-mer frequency, TF over GST control)"
same,binding signal,ETV7,"1.16 fold enrichment (6-mer frequency, TF over GST control)"
same,binding signal,ELF5,"1.08 fold enrichment (6-mer frequency, TF over GST control)"
same,binding signal,ETV3,"1.13 fold enrichment (6-mer frequency, TF over GST control)"
same,binding signal,ETV6,"1.11 fold enrichment (6-mer frequency, TF over GST control)"
